High-throughput results deposited in PubChem by University of Kansas High Throughput Screening Laboratory.
Pf apPOL block: Pf-apPOL DNA polymerase inhibition. Recombinant Pf-apPOL, molecular beacon fluorescence, 1.5 h. hit rate 0.25% among 210,000. AID 1794808. inhibition, % at 10 µM
mHTT CaM bind: inhibitors of human mutant huntingtin-calmodulin interaction | AlphaScreen His-mHTT/GST-CaM binding, luminescence | P42858 | hit rate 3.6% among 190,000 | inhibition, % at 15 µM;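 note: 0% = both proteins with DMSO and 100% = one protein alone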
The depositor's hits bear a star; . = no result shown; ! = repeats disagree. This is one part of a sample in which hits are shown more often than they occur. Cut-off read from the data, not from the text of the source: active = inhibition above about 50%; inactive = the rest.

SMILES	Pf apPOL block	mHTT CaM bind
Cc1cc(C)nc(SCC(=O)Nc2nc(-c3ccccc3)cs2)n1	-2	1
NC(=O)c1c(NC(=O)C2CCCN(C(=O)c3ccco3)C2)sc2c1CCCC2 (centres undefined)	-7	73*
Cn1nc(C(=O)N2CCc3c(nc4cc(-c5ccccc5)[nH]n4c3=O)C2)c2ccccc21	3	61*
CC(=O)OCC1OC(OC(C)=O)C(N2C(=O)c3ccccc3C2=O)C(OC(C)=O)C1OC(C)=O (centres undefined)	-4	.
OCCN=c1scc(-c2ccc(Br)cc2)n1-c1ccccc1	-1	60*
CN(C)c1ccc(CNC(=O)c2cn3cc(Cl)ccc3n2)cc1	0	15
COc1ccc(N=Cc2ccc(Br)c([N+](=O)[O-])c2)cc1OC	2	54*
COc1ccc(NC(NC(=O)c2cccs2)C(=O)c2ccccc2)cc1 (centres undefined)	-1	40
COc1cc(NC(=O)c2ccccc2)c(OC)cc1NC(=O)COc1ccccc1	-2	59*
COc1ccc(-c2coc3c4c(ccc3c2=O)OCN(c2cc(Cl)c(OC)cc2OC)C4)cc1	-1	60*
CN1CCN(C(=O)CN2C(=O)/C(=C/c3ccccc3F)Sc3ccccc32)CC1	0	36
CCSc1sc(SC#N)cc1SC#N	-1	34
O=C(Nc1ncccc1Cl)c1cccc(F)c1	-96	2
O=C(Nc1cccc(Cl)c1)c1cc(S(=O)(=O)N2CCCCC2)ccc1F	-6	-4
O=C(CN1C(=O)C(c2ccccc2)=NC12CCCCCC2)Nc1ccc(F)cc1	-4	-5
CSc1cccc(NC(=O)N2CCN(C)c3ccccc32)c1	-4	80*
Cc1ccc(F)cc1S(=O)(=O)NCCC1CCN(C(=O)c2ccccc2)CC1	2	54*
CC(C)CN1CCC(=O)N([C@H](COc2ccccc2)Cc2ccccc2)CC1	-6	19
CC(=O)c1ccc(NC2=C(N3CCCC3)C(=O)c3ccccc3C2=O)cc1	-6	86*
Cc1ccnc(NC(c2ccccn2)c2ccc3cccnc3c2O)c1 (centres undefined)	-4	100*
Cc1noc(C)c1S(=O)(=O)N1CCC(CC(=O)NCc2ccccn2)CC1	3	15
O=C(Cn1cnc([N+](=O)[O-])c1)Nc1cc(Oc2cccnc2)cc([N+](=O)[O-])c1	2	7
Cc1ccc(C2=NN(CC(=O)NCCCN3CCCC3=O)C(=O)CC2)cc1	-13	-6
Cc1cc2ncn(CC(O)COc3c(C)cccc3C)c2cc1C (centres undefined)	-6	46
CC(=O)Nc1ccccc1NC(=O)COc1ccccc1	5	-7
SMILES	Pf apPOL block	mHTT CaM bind
COc1ccc(CCN2CC(C(=O)NCc3ccc(C)o3)CC2=O)cc1OC (centres undefined)	2	15
O=S(=O)(c1ccccc1Br)N(Cc1ccccc1)CC(O)COCc1ccccc1 (centres undefined)	1	98*
O=C1S/C(=C\c2ccccc2)C(=O)N1CNc1ccccc1Cl	1	5
CC1=C(C(=O)Nc2ccc(C)cn2)C(c2ccc(C)cc2)C2=C(CCCC2=O)N1 (centres undefined)	0	9
COc1ccc(-c2nc(CNC(=O)c3ccc(-n4cccn4)nn3)cs2)cc1	1	-11
COc1ccc(NC(=O)C2CC(=O)N(C)C(=Nc3ccc(Cl)c(C(F)(F)F)c3)S2)cc1 (centres undefined)	7	5
CC(C)CN(CC(C)C)C1=CC(=O)OC12CCCCC2	-6	3
O=[N+]([O-])c1cccc(C(Nc2ccccn2)c2ccc3cccnc3c2O)c1 (centres undefined)	-3	100*
CCC(C(=O)O)N1C(=O)C(=CC=Cc2ccco2)SC1=S (centres undefined)	94*	41
O=C(NCCCn1nc(-c2ccc(Cl)cc2)ccc1=O)C1CCCC1	-25	-9
Cc1cc(C)cc(C(=O)N2CCCC(C(=O)NCCN3CCCC3)C2)c1 (centres undefined)	-2	-3
O=C(/C=C/c1ccccc1)Nc1c[nH]c(=O)[nH]c1=O	2	-1
COC(=O)C1OC(O)C(O)C(O)C1O (centres undefined)	96*	.
COc1ccc(C2C3=C(CCCC3=O)Nc3nc(-c4ccccc4)nn32)cc1OC (centres undefined)	0	76*
COc1ccc(OCC(=O)Nc2cccc(-c3nc4ncccc4o3)c2)cc1	5	3
COc1ccc(C(=O)NC2(c3nc(C)no3)CCCCC2)c(C)c1	3	-15
O=[N+]([O-])c1ccc2[nH]c(-c3ccccc3)cc2c1	-11	22
COc1ccc(N2CC(c3nnc(NC(=O)c4ccc(C)cc4)o3)CC2=O)cc1 (centres undefined)	-1	50*
Cc1ccccc1-c1onc(C)c1C(=O)NCC1CCCO1 (centres undefined)	-3	-6
COC(=O)C(C)Oc1ccc2c(c1)OC(=Cc1ccc3c(c1)OCO3)C2=O (centres undefined)	-5	0
O=C(c1cccc(F)c1)N1CCCC2(CC(c3ccncc3)=CO2)C1 (centres undefined)	-2	-3
COc1ccc(C(=O)N2CCCC3(C2)Nc2ccccc2NC3=NC(C)(C)C)c(OC)c1 (centres undefined)	8	41
Nc1ccc(O)c(-c2nc3ccccc3s2)c1	3	50
COc1ccc(NCc2ccccc2Br)cc1OC	6	73*
COCC(=O)N1CCCC(c2ccnc(-c3ccc(OC)cc3)n2)C1 (centres undefined)	-2	7
SMILES	Pf apPOL block	mHTT CaM bind
N#Cc1nc(COc2ccc(Cl)cc2)oc1N1CCC(C(N)=O)CC1	4	12
COc1cc(C(O)CO)ccc1O (centres undefined)	-5	.
COC(=O)c1cc(Cl)c2c(c1)CC(CNC(=O)C(C)Cl)O2 (centres undefined)	10	-7
CCOC(=O)N1CCN(C(c2cccs2)c2c(O)cc(C)n(CC)c2=O)CC1 (centres undefined)	2	-13
O=C(Nc1cccc(F)c1)N1CCCC1c1ccccc1F (centres undefined)	-1	-13
CC(=O)N(CN1C(=O)c2ccc([N+](=O)[O-])cc2C1=O)c1ccc(F)cc1	3	23
Cc1ccc(C(=O)Nc2c3c(nn2-c2ccccc2C)CSC3)cc1	-4	43
O=C(c1ccc(C(F)(F)F)cc1)N1CCC(=O)N([C@H](COCc2ccc(Cl)cc2)Cc2ccccc2)CC1	-7	100*
O=C(NCCc1csc(C2CCCN(C(=O)c3cccnc3)C2)n1)C1CCC1 (centres undefined)	-6	-6
CNc1nc(Nc2ccc(F)cc2C)nc2ccccc12	3	-1
CCN(C)c1ccc(/C=C2/C(=O)N(c3cccc(Br)c3)N=C2C)cc1	-1	90*
COc1ccc(CNC(=O)c2ccc3[nH]c4c(c3c2)CN(C(C)=O)CC4)c(OC)c1	-3	51*
Cn1c(CNC(=O)c2ccnc(N3CCNC(c4ccccc4)C3)c2)nc2ccccc21 (centres undefined)	-11	36
O=C(Nc1nnc(-c2ccc(F)cc2)o1)c1ccc(S(=O)(=O)N2CCc3ccccc3C2)cc1	-67	4
